Data published in a collection of fitness landscapes (doi:10.1126/science.1257360).
In all, about 140,000 sequences were measured (“enrichment ratio after two sorts for PhoP signalling”: median about 0, highest 2% from about 11 on). This excerpt belongs to a sample that is enriched for the highest values.

B1: PhoQ; a variant is named by its letters at X, in order, P23837 (parent)
chain: MKKLLRLFFPLSLRVRFLLATAAVVLVLSLAYGMVALIGYSVSFDKTTFRLLRGESNLFYTLAKWENNKLHVELPENIDKQSPTMTLIYDENGQLLWAQRDVPWLMKMIQPDWLKSNGFHEIEADVNDTSLLLSGDHSIQQQLQEVREDDDDAEMTHSVAVNVYPATSRMPKLTIVVVDTIPVELKSSYMVWSWFIYVLSANLLLVIPLLWVAAWWSLRPIEALAKEVRELEEHNRELLNPATTRELTSLVRNLNRLLKSERERYDKYRTTLTDLTHSLKTPLXXLQXXLRSLRSEKMSVSDAEPVMLEQISRISQQIGYYLHRASMRGGTLLSRELHPVAPLLDNLTSALNKVYQRKGVNISLDISPEISFVGEQNDFVEVMGNVLDNACKYCLEFVEISARQTDEHLYIVVEDDGPGIPLSKREVIFDRGQRVDTLRPGQGVGLAVAREITEQYEGKIVAGESMLGGARMEVIFGRQHSAPKDE

Variants of: B1
Assay: enrichment ratio after two sorts for PhoP signalling (ratio (wild type AVST 3.29)); higher = more functional
Settings: with PhoP (E. coli)

| Variant | enrichment ratio |
| --- | --- |
| DNAA | ≤ 0.25 |
| DPIA | ≤ 0.25 |
| GRAC | ≤ 0.25 |
| NSML | 4.86 |
| TSML | 17.8 |
| KSML | ≤ 0.25 |
| PARS | ≤ 0.25 |
| QYPA | ≤ 0.25 |
| YART | ≤ 0.25 |
| QKCC | ≤ 0.25 |
| TVGQ | 15.3 |
| KIGQ | ≤ 0.25 |
| PVGG | ≤ 0.25 |
| HCGQ | ≤ 0.25 |
| TVGG | 16.2 |
| NVGG | ≤ 0.25 |
| ELLA | ≤ 0.25 |
| RCNM | ≤ 0.25 |
| THRA | ≤ 0.25 |
| PAWH | ≤ 0.25 |
| THDV | ≤ 0.25 |
| RHTL | ≤ 0.25 |
| NEQT | ≤ 0.25 |
| TEQT | 23.1 |
| RIQT | ≤ 0.25 |
| TKTS | 11.9 |

| Variant | enrichment ratio |
| --- | --- |
| TIQT | 12.7 |
| AIQT | ≤ 0.25 |
| TGCT | 1.82 |
| GNCT | 10.8 |
| GGCT | 15.6 |
| MKTS | ≤ 0.25 |
| AKTS | 5.9 |
| KRQT | ≤ 0.25 |
| QLVG | ≤ 0.25 |
| ADVM | 6.88 |
| KTVF | ≤ 0.25 |
| GTKH | ≤ 0.25 |
| IWLA | ≤ 0.25 |
| KRCT | ≤ 0.25 |
| TRCT | 18.2 |
| HKCT | ≤ 0.25 |
| ADCT | ≤ 0.25 |
| ADQT | ≤ 0.25 |
| KDQT | ≤ 0.25 |
| FDCT | ≤ 0.25 |
| KKCT | ≤ 0.25 |
| TDQT | 34.2 |
| TKCT | 38.2 |
| HRCT | ≤ 0.25 |
| TDCT | 14.8 |
| SNRN | ≤ 0.25 |

| Variant | enrichment ratio |
| --- | --- |
| VNAY | ≤ 0.25 |
| NARV | ≤ 0.25 |
| WLPG | ≤ 0.25 |
| LHMC | ≤ 0.25 |
| VHGV | ≤ 0.25 |
| KDPY | ≤ 0.25 |
| PSCV | ≤ 0.25 |
| TKKT | ≤ 0.25 |
| TKAT | 14.5 |
| KKLT | ≤ 0.25 |
| TKPT | ≤ 0.25 |
| TKLT | 15.3 |
| TKQT | 11.7 |
| KSQT | ≤ 0.25 |
| TKFT | ≤ 0.25 |
| KAQT | ≤ 0.25 |
| TDYD | ≤ 0.25 |
| WDAF | ≤ 0.25 |
| KLHT | ≤ 0.25 |
| MLHT | 11.5 |
| MEHT | 24.2 |
| NEHT | ≤ 0.25 |
| MRHT | 0.477 |
| MMHT | ≤ 0.25 |
| QEHT | 9.94 |
| TEHT | 27.2 |

| Variant | enrichment ratio |
| --- | --- |
| YYHT | ≤ 0.25 |
| NWHY | ≤ 0.25 |
| TYIE | ≤ 0.25 |
| DLWY | ≤ 0.25 |
| KLWE | ≤ 0.25 |
| KHER | ≤ 0.25 |
| TVFL | ≤ 0.25 |
| LIMQ | ≤ 0.25 |
| NNDM | ≤ 0.25 |
| FCHM | ≤ 0.25 |
| ATSV | 12.7 |
| YTSV | ≤ 0.25 |
| YDSV | ≤ 0.25 |
| TTSV | 15.8 |
| STSV | 9.12 |
| KQSV | ≤ 0.25 |
| SWRT | ≤ 0.25 |
| RRQV | ≤ 0.25 |
| VWEC | ≤ 0.25 |
| TETR | ≤ 0.25 |
| METE | ≤ 0.25 |
| TETS | 13.7 |
| TETK | ≤ 0.25 |
| TETI | 17.3 |
| QETE | ≤ 0.25 |
| TETA | ≤ 0.25 |

| Variant | enrichment ratio |
| --- | --- |
| TETE | 18.8 |
| TETM | 22.4 |
| TETD | 2.04 |
| TEPM | ≤ 0.25 |
| RPDP | ≤ 0.25 |
| MVRG | ≤ 0.25 |
| NTNY | ≤ 0.25 |
| LYEH | ≤ 0.25 |
| IGTK | ≤ 0.25 |
| WQPW | ≤ 0.25 |
| PICS | ≤ 0.25 |
| DNDH | ≤ 0.25 |
| WQRE | ≤ 0.25 |
| LRQP | ≤ 0.25 |
| HPHL | ≤ 0.25 |
| GFYA | ≤ 0.25 |
| DGSI | ≤ 0.25 |
| GYWI | ≤ 0.25 |
| IGSE | ≤ 0.25 |
| METG | 4.62 |
| TETG | 35.8 |
| QETG | ≤ 0.25 |
| SFGG | ≤ 0.25 |
| PIPY | ≤ 0.25 |
| KIVE | ≤ 0.25 |
| EFFM | ≤ 0.25 |

| Variant | enrichment ratio |
| --- | --- |
| SSSN | 12.1 |
| KQSN | ≤ 0.25 |
| KSSN | ≤ 0.25 |
| SQSN | 7.46 |
| NSSN | ≤ 0.25 |
| SLSN | 8.45 |
| SDSN | ≤ 0.25 |
| YTSN | ≤ 0.25 |
| SNSN | 12.5 |
| SRSN | ≤ 0.25 |
| STSN | 11.3 |
| SCSN | 12.3 |
| DMGM | ≤ 0.25 |
| VHGA | ≤ 0.25 |
| FTWC | ≤ 0.25 |
| RPLR | ≤ 0.25 |
| EKAY | ≤ 0.25 |
| FPIV | ≤ 0.25 |
| TGSN | 8.1 |
| SGSG | 8.15 |
| SGSN | 13.3 |
| WDWH | ≤ 0.25 |
| SESH | 13.1 |
